# Measurements reported in the supplement of paper PMC11417369.
# ± gives the standard deviation of the averaged measurements. Whole data set: some 25,000 sequences, median “ln(normalized median fluorescence intensity)” near 8.9, cut for the highest 2% near 10. Shown is part of a subset that was picked to be rich in the highest values.
# Test system: PfAP2-LT AP2 domain (GST-tagged)
# Assay: gcPBM binding intensity (ln(normalized median fluorescence intensity)); higher = stronger DNA binding
# Outline: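 Binding intensity values are the highest Masliner-normalised natural-log median intensity among replicate spots of either probe orientation. The binding step lasted 1 h in 1× PBS with 1% milk, 0.2 mg/ml BSA, 0.5% salmon testes DNA and 0.03% Triton X-100, using GST-tagged P. falciparum DNA-binding domains expressed in E. coli on an Agilent 4 × 180k array of primer-extended double-stranded 36-bp intergenic genomic probes plus negative controls. Alexa488 anti-GST antibody and a 488 nm scan detected bound protein.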
row,Sequence,gcPBM binding intensity (ln)
1,CACACCCACAGACACACACACACATATATAATATAT [CACACA_site594],10.2 ± 0.54
2,AAAACAAACGGACACACACACATATATATATATATA [CACACA_site5924],10.2 ± 0.44
3,AGGAACATTTACGCCCCACACACCTACCAACAAAAA [CACACA_site3827],9.59 ± 0.23
4,TTTTTTTTTTTTTTTACACACTATAGGGAAAAAAAA [CACACA_site1916],8.21 ± 0.37
5,TAAATAAATACATACACACACATACAGATATATATA [CACACA_site5690],9.62 ± 0.26
6,ATTCTACACCCACATACACACATATATATATATATA [CACACA_site3426],10 ± 0.085
7,CAAACACCCAAACACACACACACATACATACATACA [CACACA_site8044],9.98 ± 0.15
8,AAAAAAAAAAAACACACACACACACTAGTACATACA [CACACA_site4551],10.2 ± 0.3
9,AACCAGTTGATGTGTACACATATAGTAATAATTTTA [CACACA_site5564],9.16 ± 0.52
10,TTACAAAAAAAAAGGCGCGGATGGGGGCAATAGCAA [CACACA_negctrl_site238],9.39 ± 0.45
11,AAAAAAAATATGAAAACACACATATATAAATAAATA [CACACA_site113],8.88 ± 0.46
12,TACAGATACAGATACACACACACACCGAAATAAATA [CACACA_site4865],10.2 ± 0.43
13,GTTTGATTAAACTTGACACACATATATATAAATATA [CACACA_site1784],8.71 ± 0.44
14,AAAAAAAAAAAACACACACACATATATATATATATA [CACACA_site732],10.4 ± 0.19
15,GCCTTCCTTCTAAATGCACACGGAAAGTATAAATGT [CACACA_site8797],9.04 ± 0.31
16,AAAAAAAAAAAAAAAACACACACATATATATATATA [CACACA_site8571],9.72 ± 0.29
17,GGACTATACAGTTATACACACACATATATATATAAT [CACACA_site7991],9.6 ± 0.4
18,TGGGAATAAAAACACACACACACACCGATATATATA [CACACA_site5875],10.1 ± 0.41
19,GATGGATTTATTTAAAGTACATATTTAAAAAACTGT [XGTACX_site7567],8.51 ± 0.49
20,TTTATTCTTGAGTATTGTACATATGTGTTTGTATAT [XGTACX_site5706],8.93 ± 0.45
21,AAATATATTATAAATTGTACGTTTATATATATTATT [XGTACX_site5110],8.69 ± 0.47
22,ATAATATATATGAAATGTACATAAATTTAATGCGAC [XGTACX_site5394],9.18 ± 0.45

row,Sequence,gcPBM binding intensity (ln)
1,TAGAAACCATAAAAATGTACTTAAAAATAGACAATT [XGTACX_site5007],8.78 ± 0.5
2,AAGAACAGATAAAATCGTACGTGAAACATGAACTTG [XGTACX_site7793],9.03 ± 0.48
3,AATATAAATAAACACACACACATATATATATATATT [CACACA_site2906],9.79 ± 0.21
4,TGGAACCTTTAAAATACACACCCAAATCCTTTGAAA [CACACA_site7671],8.69 ± 0.35
5,GTAGACTGAAACCACACACACATATATAAATATATT [CACACA_site6433],9.68 ± 0.38
6,TACATATATAAAAAAACACACACATATATATATATA [CACACA_site8315],9.665 ± 0.021
7,TTTTAAATATGCAGATGTACATTATAATGTTTTATT [XGTACX_site2079],8.87 ± 0.47
8,TTTTTAATCATAATATGTACATATAAAAATGGTTTG [XGTACX_site3996],8.54 ± 0.41
9,AGAAGCATACATCAAGCACACACACCCACACCCACA [CACACA_site8014],10 ± 0.37
10,GCTATAAATACAGACGCACACATATACATACATATA [CACACA_site3329],9.42 ± 0.33
11,AAAAAAAAAACATACACACATACATACATATATATT [CACACA_site949],9.28 ± 0.27
12,TATGAAATGCTCCAATCACACATGAATGTAATATAT [CACACA_site5458],8.73 ± 0.35
13,TACACAGACGGACACACACACACACTAGAAAAAAAA [CACACA_site4435],10.1 ± 0.59
14,TGCACAAAATTATGCACACACCTAAAATTAATTTTT [CACACA_site5596],9.06 ± 0.34
15,GTTATATGTTATATATATATATATATATATATATAT [TGCATGCA_negctrl_site428],9.51 ± 0.27
16,GTTAATATTTTTGGGGGTACTTAAAAAAAAAAAAAA [XGTACX_site1477],8.525 ± 0.021
17,AACCATTGGGAAAGGGTGCACATATATATATATATA,10.09 ± 0.099
18,AAAAAAAAAAAACACACACACACACCCATATATAAA [CACACA_site1170],9.995 ± 0.064
19,ATTATAGACACGCGCACACACAACAAAAAAAAAAAA [CACACA_site9180],9.73 ± 0.61
20,TTTGAGATAAAAGACTGTACTTAGAATGTATAAAAA [XGTACX_site203],8.48 ± 0.6
21,AAATAAATATATATATGTACATACAAATACACGGTA [XGTACX_site8510],9.09 ± 0.4
22,TACATACACAGACACACACACATATATATATATATA [CACACA_site3557],10.1 ± 0.19

row,Sequence,gcPBM binding intensity (ln)
1,TGATAAGAAAAAGACTTTTCCTTCTTACTTTCTATG [CACACA_negctrl_site782],8.55 ± 0.59
2,TATATATATATATACACACACACACCCATATATATA [CACACA_site2538],10.2 ± 0.3
3,ATATTATTTTATTTTTGTACAGATATCTTTAAAAAA [XGTACX_site3734],8.42 ± 0.37
4,TTTCTGATATTTTTATATTTTCTTATATATATATAT [GTGCAC_negctrl_site652],8.77 ± 0.52
5,CATATACGCAAACACACACACATATATATATATATA [CACACA_site501],10.3 ± 0.27
6,AAACATAAGAGACACACACACATATATAAATAAATA [CACACA_site7674],9.79 ± 0.38
7,TATTAATCCTTTTGCTTGGAAACATTCAAAAGGAAG [CACACA_negctrl_site1129],8.18 ± 0.41
8,ATATAATCAGCTTCTCTTTTATGCTAAAAAAAAAAA [CACACA_negctrl_site1310],8.25 ± 0.3
9,TATAATATAAGGATCACACACAAACAGACATATATA [CACACA_site557],9.49 ± 0.37
10,AAATTTGGCAGACACACACACACACGCACACGCACA [CACACA_site6423],10.4 ± 0.33
11,CAAACAAACGGACACACACACACACCCAAAAATGAT [CACACA_site5363],10.1 ± 0.18
12,TAATATTTCGCACTGTGTACTGAAATATTTATATCG [XGTACX_site516],8.76 ± 0.36
13,GGACACCTTCAAAACACACATACAAATAAATAGAAA [CACACA_site3305],8.97 ± 0.54
14,AAAAAAGATAATTATGCACACACACCCACCCACCCA [CACACA_site8825],10.085 ± 0.0071
15,ATAGGTGAATACTAATATAAATTCAAGAGGGAAAAG [CACACA_negctrl_site720],8.9 ± 0.55
16,CTATAAAAATATAATTGTACAAATTTTTATATCTTA [XGTACX_site7722],8.35 ± 0.45
17,ATATATTTTGTTATGGTGCGTAAGAAATATATTCTT [GTGCAC_site9825],8.73 ± 0.43
18,CAACAAAAGAAACACACACACACAAACACAAAAAAA [CACACA_site3389],9.91 ± 0.16
19,AGCCTCGGGGTCATATATATATATATATATATATAT [CACACA_negctrl_site512],10.35 ± 0.05
20,ACCTACATAACATACACACGCATATATATAATTTTA [CACACA_site2847],9.22 ± 0.33
21,GGAAACACAATATATACACACATATATATATATATA [CACACA_site235],10.1 ± 0.021
22,AATACATACAGACACACACACACATATAAATAAATA [CACACA_site7642],10.1 ± 0.38

row,Sequence,gcPBM binding intensity (ln)
1,GAGCACCAAAATATATGTACATATGATAAATGTGAA [XGTACX_site1130],8.96 ± 0.51
2,ATATAAGTTTTTTCTCAAAAAGTATAACGAGCATGA [CACACA_negctrl_site1375],8.6 ± 0.4
3,AAAAAAAACAAATACACACGCACACCGAAAAAAAAA [CACACA_site803],9.6 ± 0.39
4,ATTCATACATGCACACGTACATATTTAAATATAAAA [XGTACX_site8388],9.04 ± 0.36
5,GCACACACAAAAAAAGCATGCATACTAGCTATTTTT [TGCATGCA_site18],9.37 ± 0.42
6,CACAGACACGGACACACACACACACCCAGACACATA [CACACA_site4357],10.1 ± 0.43
7,TTAACAAATAGACACACACACACACGCAAAAAAAAA [CACACA_site6387],10.3 ± 0.33
8,TATATATATATATATATATATATATATGTGTATGTA [TGCATGCA_negctrl_site255],10.2 ± 0.26
9,AAAATAAGAAAACAAATGCACACCATTTATATAGAT [CACACA_site1055],9.03 ± 0.39
10,AACATAATAAAAAAACGTACATAATTTTATATACAT [XGTACX_site6602],8.87 ± 0.41
11,GATAAAATAGGACCATATTCTTTAAAACGATAAAAT [XGTACX_negctrl_site405],8.73 ± 0.51
12,ATTTTTTATGGACAAAAGACCTCTGATGTAAATATA [CACACA_negctrl_site1081],8.38 ± 0.4
13,TATATTTATAAGTGTACACATTATATAAATCCCTAT [CACACA_site6122],8.65 ± 0.42
14,TACAGACATAGACACACACACACGCATAAAAAAAAA [CACACA_site6820],10 ± 0.51
15,CAAACATTTTAATGTACACACACCCACAGACAAACA [CACACA_site5522],9.57 ± 0.13
16,TACCATATTTCTTCAAGTACGCATTATGTTAAAAAG [XGTACX_site345],8.51 ± 0.38
17,TGCCTTATTAAAAGAATTACACATATTTAATCGAAA [GTGCAC_negctrl_site153],8.31 ± 0.39
18,AAAGAATACATATATTGTACATATATATATACCGTT [XGTACX_site6250],9.02 ± 0.45
19,TATATGTTATATTGGACACACACAATAAACATTATG [CACACA_site8480],9.21 ± 0.38
20,AGGATATGCAGACACACACACATATAGATTTATATA [CACACA_site7100],9.56 ± 0.43
21,AGAAAAGGACATATATGTACTTATCAATATAGAAAC [XGTACX_site1042],9.04 ± 0.48
22,TAGTATAATATGAACACACACACACCCACAAAAAAA [CACACA_site2009],10 ± 0.29
